Experimental data from the OligoGym collection.

Target: LUC7L2
Test: pooled miR-30 sensor sort-seq; sequence = guide strand
Details: shRNA

First: TGTCTCTGTCACATGATGCTAA
Second: TTAACTCATGAACACGTTCTGC
The sensor-assay potency score (higher = more potent) of the first is higher: -0.366 for the first, -0.686 for the second.

Going from TAATCTCTTCTTGAGTTTCTGC to TTGCATACTCTGTCATCACTGA, the sensor-assay potency score (higher = more potent) rises from -0.17 to 0.248.

First: TAGAACATCCTGAACATAGCAA
Second: TTGGATCGTTCTCTGCTCCTAT
The sensor-assay potency score (higher = more potent) of the first is lower: 0.289 for the first, 0.469 for the second.

Compared with TTTGGATCGAGTTCTCCTCTTG, TTGAGAAGGTGACTCTTGCATA is higher in sensor-assay potency score (higher = more potent): -0.398 for the first, -0.354 for the second.

Compared with TACTTCATCCATTACTTTCTGG, TCTCTTGAACTCCTGTCTCTGT is lower in sensor-assay potency score (higher = more potent): -0.257 for the first, -0.457 for the second.

TTTGCTGCTACTTCAGCACTAA showed a sensor-assay potency score (higher = more potent) of -0.0299.

Target: LY6K
Test: as above
Details: shRNA

Compared with AATTTTACAACACTTGAGGTAA, TCTATTGTCACCCTCGTCCGTT is higher in sensor-assay potency score (higher = more potent): -0.3 for the first, -0.102 for the second.

First: TCTTTGAACACTGATGAGTTGA
Second: TTGGCGTCTGTCCACACCCGCG
The sensor-assay potency score (higher = more potent) of the first is higher: -0.353 for the first, -1.54 for the second.

Compared with TATTCTTTGAACACTGATGAGT, TCTCTCACAAACATGACACCAC is higher in sensor-assay potency score (higher = more potent): -0.623 for the first, 0.0962 for the second.

Compared with TCTCCATCGCTGCACAACCAGC, TTGAACACTGATGAGTTGATAG is higher in sensor-assay potency score (higher = more potent): -1.92 for the first, -0.979 for the second.

First: TAGCGAATTTTACAACACTTGA
Second: TTTCTCTCTCACAAACATGACA
The sensor-assay potency score (higher = more potent) of the first is higher: -0.625 for the first, -1.23 for the second.

Going from AAACATGACACCACACTCTATT to TAATGCAACAGGTGACAACGGT, the sensor-assay potency score (higher = more potent) rises from -0.883 to -0.099.

Target: LY96
Test: as above
Details: shRNA

Compared with AATTGCTTTAAATCTCTCCTTG, TAATCGTCATCAGATCCTCGGC is lower in sensor-assay potency score (higher = more potent): -0.268 for the first, -0.407 for the second.

First: TTCAACAACACATTTGTATTTT
Second: TAGGATGACAAACTCCAAGCAA
The sensor-assay potency score (higher = more potent) of the first is lower: -1.05 for the first, -0.085 for the second.

First: TAAATCTCTCCTTGGAATGTAG
Second: AATAGCTTCAACAACACATTTG
The sensor-assay potency score (higher = more potent) of the first is higher: -0.351 for the first, -1.65 for the second.

Compared with TATAATTGCTTTAAATCTCTCC, TTGTTGTATTCACAGTCTCTCC is lower in sensor-assay potency score (higher = more potent): 0.0244 for the first, -1.2 for the second.

Going from TAGGTGTATGAAATACTTGCAT to TGTATGAAATACTTGCATCGGA, the sensor-assay potency score (higher = more potent) rises from -0.275 to -0.274.

Going from TTGTATTCACAGTCTCTCCCTT to TTGCTTTAAATCTCTCCTTGGA, the sensor-assay potency score (higher = more potent) rises from 0.102 to 0.126.

Target: LYPD3
Test: as above
Details: shRNA

First: TCTTGTTCGGGGAGCATCCGTC
Second: TTCATCCTGGACACAGCCCCGG
The sensor-assay potency score (higher = more potent) of the first is higher: -0.769 for the first, -0.847 for the second.

TAGAAGTGGTGACAGATGTGGT showed a sensor-assay potency score (higher = more potent) of -0.342.
